From PubChem BioAssay (Tox21)
Results filed as inconclusive are left out. A call without a number means that no potency is given here. Calls of active or inactive are those of the source. Unless noted, calls come from the whole dose curve.

Columns and labels:
[1] = target: Gonadotropin-releasing hormone receptor (Homo sapiens) (UniProt P30968); assay: Human gonadotropin-releasing hormone receptor (GnRHR) small molecule agonists, calcium flux assay in GnRHR-HEK293 cells (AID 1920063); note: nearly all actives have a fitted effect of over 35% in size; note: potency is the fitted concentration of half-maximal effect
Sequence of Gonadotropin-releasing hormone receptor (Homo sapiens) (P30968 whole entry, looked up): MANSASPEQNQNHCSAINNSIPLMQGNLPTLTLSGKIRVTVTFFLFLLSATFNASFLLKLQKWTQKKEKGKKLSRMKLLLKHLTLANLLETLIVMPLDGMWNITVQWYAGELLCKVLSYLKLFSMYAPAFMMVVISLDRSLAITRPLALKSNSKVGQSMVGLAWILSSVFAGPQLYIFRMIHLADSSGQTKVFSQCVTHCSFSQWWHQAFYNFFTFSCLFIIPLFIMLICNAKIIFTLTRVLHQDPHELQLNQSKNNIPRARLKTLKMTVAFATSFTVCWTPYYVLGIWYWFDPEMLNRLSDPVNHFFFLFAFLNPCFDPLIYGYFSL
How it was run: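 Tox21-format agonist screen using human GnRHR-expressing HEK293 cells and a fluorescent calcium dye; kinetic 3-min fluorescence reading after compound addition, 15-point concentration series run in triplicate.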

[2] = target: KiSS-1 receptor (Homo sapiens) (UniProt Q969F8); assay: Human kisspeptin (KISS1R) small molecule agonists, calcium flux assay in KISS1R-HEK293 cells (AID 1920064; active = well fitted activation curve with a large enough effect in the repeat runs)
Sequence of KiSS-1 receptor (Homo sapiens) (Q969F8 whole entry, looked up): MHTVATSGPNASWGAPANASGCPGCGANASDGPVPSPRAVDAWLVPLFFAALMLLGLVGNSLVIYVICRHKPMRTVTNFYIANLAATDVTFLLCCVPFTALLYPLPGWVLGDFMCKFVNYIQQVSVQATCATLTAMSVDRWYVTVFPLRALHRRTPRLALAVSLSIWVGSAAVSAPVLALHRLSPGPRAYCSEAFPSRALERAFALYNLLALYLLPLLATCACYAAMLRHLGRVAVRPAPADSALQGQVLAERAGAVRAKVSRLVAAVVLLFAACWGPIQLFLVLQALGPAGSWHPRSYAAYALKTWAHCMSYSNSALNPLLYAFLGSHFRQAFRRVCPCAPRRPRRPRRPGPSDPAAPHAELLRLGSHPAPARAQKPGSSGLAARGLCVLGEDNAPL
How it was run: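 Intracellular calcium mobilization in KISS1R-HEK293 cells was recorded by fluorescence (Ex/Em 480/540) for 3 min following compound addition to cells pre-loaded 1 h with calcium dye.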

[3] = G protein-coupled receptor (GPCR) small molecule agonists, calcium flux assay: HEK293 wild type cell line counter screen (AID 1920065)
How it was run: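 In this agonist-mode screen, ATP is the positive control and DMSO the vehicle. Cells grow 18 h before a 1 h dye incubation at 37 C; signal is taken at Ex/Em 480/540 over 3 min.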

[4] = p53 small molecule agonists, cell-based qHTS assay with human liver microsomes (AID 1963577);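 note: p53 response element beta-lactamase reporter cells with liver microsomes plus NADPH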
How it was run: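 In this qHTS, p53 response-element beta-lactamase cells receive test compound together with a microsome/NADPH activating system (0.5 mg/mL final each) and are incubated 16 h at 37 C before LiveBLAzer fluorescence detection.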

[5] = p53 small molecule agonists, cell-based qHTS assay with rat liver microsomes (AID 1963578)
How it was run: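 Agonist mode in p53RE-bla reporter cells, with compounds co-incubated 16 h at 37 C alongside 0.5 mg/mL rat liver microsomes and 0.5 mg/mL NADPH (final), followed by a 2 h LiveBLAzer detection step.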

[6] = p53 small molecule agonists, cell-based qHTS assay with human liver microsomes: qHTS cell viability counter screen (AID 1963579); note: nearly all actives have a fitted effect of over 45% in size; note: potency is the fitted concentration of half-maximal effect
How it was run: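 Metabolically activated exposure: compounds, human liver microsomes and NADPH (0.5 mg/mL final apiece) were added to p53RE-bla cells seeded 5 h earlier, left 16 h at 37 C, and then assessed for viability by CellTiter-Glo luminescence.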

[7] = p53 small molecule agonists, cell-based qHTS assay with rat liver microsomes: qHTS cell viability counter screen (AID 1963580); note: nearly all actives have a fitted effect of over 45% in size; note: potency is the fitted concentration of half-maximal effect
How it was run: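 HCT-116 p53RE-bla, 4,000 cells/well, 5 h pre-incubation; cpd + rat liver microsomes 0.5 mg/mL + NADPH 0.5 mg/mL (final); 16 h, 37 C; CellTiter-Glo, 30 min RT; luminescence.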

[8] = p53 small molecule agonists, cell-based qHTS assay: qHTS cell viability counter screen (AID 1963581); note: nearly all actives have a fitted effect of over 45% in size
How it was run: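 Compounds are pinned onto HCT-116 p53RE-bla cells and left 16 h at 37 C. Following the reporter FRET read, ATP is quantified by CellTiter-Glo luminescence after 30 min at room temperature.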

[9] = p53 small molecule agonists, cell-based qHTS assay (AID 1963582; active = well fitted activation curve with a large enough effect in the signal ratio in the repeat runs, not every such curve was filed as active; the % refers to the signal ratio)
How it was run: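 Agonist activity was scored from beta-lactamase FRET fluorescence in p53RE-bla cells treated 16 h at 37 C with compounds in DMSO, substrate incubation being 2 h at room temperature.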

[10] = target: 5-hydroxytryptamine receptor 2A (Homo sapiens) (UniProt P28223); assay: 5-hydroxytryptamine receptor 2A (HTR2A) small molecule antagonists, cell-based qHTS assay (AID 1963586); note: nearly all actives have a fitted effect of over 45% in size; note: potency is the fitted concentration of half-maximal effect
Sequence of 5-hydroxytryptamine receptor 2A (Homo sapiens) (P28223 whole entry, looked up): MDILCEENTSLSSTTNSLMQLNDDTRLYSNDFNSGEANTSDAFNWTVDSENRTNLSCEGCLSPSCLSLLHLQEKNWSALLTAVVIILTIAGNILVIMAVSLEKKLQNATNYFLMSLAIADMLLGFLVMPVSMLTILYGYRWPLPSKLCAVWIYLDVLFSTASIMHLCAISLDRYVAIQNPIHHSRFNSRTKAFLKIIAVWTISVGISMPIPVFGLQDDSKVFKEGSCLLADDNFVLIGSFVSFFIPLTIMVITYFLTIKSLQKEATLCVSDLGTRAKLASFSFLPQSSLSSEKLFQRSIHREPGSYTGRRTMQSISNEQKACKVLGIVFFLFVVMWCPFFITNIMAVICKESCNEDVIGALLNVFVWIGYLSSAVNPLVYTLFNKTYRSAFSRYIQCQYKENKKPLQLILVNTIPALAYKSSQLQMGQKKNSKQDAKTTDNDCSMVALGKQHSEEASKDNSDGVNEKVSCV
How it was run: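 Antagonist-mode intracellular calcium assay: DOI (4 nM) added after 5 min compound pre-incubation at room temperature to dye-loaded HTR2A-CHO cells. Fluorescence followed for 3 min, sampled every second.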

[11] = target: 5-hydroxytryptamine receptor 2A (Homo sapiens) (UniProt P28223); assay: 5-hydroxytryptamine receptor 2A (HTR2A) small molecule agonists, cell-based qHTS assay (AID 1963587); note: nearly all actives have a fitted effect of over 30% in size; note: potency is the fitted concentration of half-maximal effect
How it was run: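 Kinetic calcium-flux fluorescence (2 min, 1 sec intervals) after compound addition in agonist mode. HTR2A-CHO cells were cultured 18 h, then dye-loaded 1 h at 37 C.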

[12] = target: Muscarinic acetylcholine receptor M1 (Homo sapiens) (UniProt P11229); assay: Cholinergic receptor muscarinic 1 (CHRM1) small molecule antagonists, cell-based qHTS assay (AID 1963588); note: nearly all actives have a fitted effect of over 40% in size; note: potency is the fitted concentration of half-maximal effect
Sequence of Muscarinic acetylcholine receptor M1 (Homo sapiens) (P11229 whole entry, looked up): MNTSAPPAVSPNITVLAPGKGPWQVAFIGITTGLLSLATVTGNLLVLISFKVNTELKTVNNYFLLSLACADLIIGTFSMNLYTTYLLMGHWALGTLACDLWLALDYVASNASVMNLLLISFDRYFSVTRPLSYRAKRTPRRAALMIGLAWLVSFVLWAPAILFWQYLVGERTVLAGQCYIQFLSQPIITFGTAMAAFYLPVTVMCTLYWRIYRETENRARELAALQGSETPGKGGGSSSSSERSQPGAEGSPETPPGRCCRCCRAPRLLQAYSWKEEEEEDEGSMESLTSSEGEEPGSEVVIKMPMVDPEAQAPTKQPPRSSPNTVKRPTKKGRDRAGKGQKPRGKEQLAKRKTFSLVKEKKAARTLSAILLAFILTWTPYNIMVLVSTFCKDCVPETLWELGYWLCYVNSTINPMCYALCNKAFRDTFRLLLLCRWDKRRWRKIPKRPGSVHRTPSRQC
How it was run: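 CHRM1-CHO calcium-flux assay, antagonist mode. Cells were seeded 18 h, dye-loaded 1 h at 37 C and given compound for 5 min at RT, then acetylcholine was added at 50nM. FDSS fluorescence was read 3 min; 15 concentrations, three runs.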

[13] = target: Muscarinic acetylcholine receptor M1 (Homo sapiens) (UniProt P11229); assay: Cholinergic receptor muscarinic 1 (CHRM1) small molecule agonists, cell-based qHTS assay (AID 1963589); note: nearly all actives have a fitted effect of over 35% in size
How it was run: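 Stable CHRM1-CHO cells (human receptor) were incubated 18 h, dye-loaded for 1 h at 37 C and exposed to test compounds for agonist activity, with calcium-dependent fluorescence followed kinetically.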

[14] = target: Beta-2 adrenergic receptor (Homo sapiens) (UniProt P07550); assay: Adrenergic beta2 receptor (ADRB2) small molecule antagonists, cell-based qHTS assay (AID 1963592); note: series mostly up to about 92 µM; nearly all actives have a fitted effect of over 50% in size
Sequence of Beta-2 adrenergic receptor (Homo sapiens) (P07550 whole entry, looked up): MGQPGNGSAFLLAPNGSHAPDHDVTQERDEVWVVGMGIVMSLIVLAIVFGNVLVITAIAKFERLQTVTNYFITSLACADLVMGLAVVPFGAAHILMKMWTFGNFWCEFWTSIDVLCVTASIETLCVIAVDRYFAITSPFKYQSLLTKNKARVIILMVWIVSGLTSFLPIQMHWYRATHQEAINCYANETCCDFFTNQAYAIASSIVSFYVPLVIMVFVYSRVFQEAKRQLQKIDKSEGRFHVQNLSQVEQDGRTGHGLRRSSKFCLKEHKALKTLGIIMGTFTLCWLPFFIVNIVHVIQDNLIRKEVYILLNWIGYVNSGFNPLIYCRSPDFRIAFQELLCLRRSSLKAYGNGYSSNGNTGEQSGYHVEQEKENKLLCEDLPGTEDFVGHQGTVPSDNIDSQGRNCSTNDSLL
How it was run: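 Cells (CHO, stable ADRB2 overexpression) incubated 18-20hr at 37C; compounds added from DMSO; agonist mix (1nM isoproterenol, 100uM IBMX, 25uM Ro-20-1724) added; 0.5hr RT; d2-cAMP and anti-cAMP-cryptate added; 1hr RT; 665/615 nm read.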

[15] = target: D(2) dopamine receptor (Homo sapiens) (UniProt P14416); assay: Dopamine D2 receptor (DRD2) small molecule agonists, cell-based qHTS assay (AID 1963594); note: nearly all actives have a fitted effect of over 35% in size
Sequence of D(2) dopamine receptor (Homo sapiens) (P14416 whole entry, looked up): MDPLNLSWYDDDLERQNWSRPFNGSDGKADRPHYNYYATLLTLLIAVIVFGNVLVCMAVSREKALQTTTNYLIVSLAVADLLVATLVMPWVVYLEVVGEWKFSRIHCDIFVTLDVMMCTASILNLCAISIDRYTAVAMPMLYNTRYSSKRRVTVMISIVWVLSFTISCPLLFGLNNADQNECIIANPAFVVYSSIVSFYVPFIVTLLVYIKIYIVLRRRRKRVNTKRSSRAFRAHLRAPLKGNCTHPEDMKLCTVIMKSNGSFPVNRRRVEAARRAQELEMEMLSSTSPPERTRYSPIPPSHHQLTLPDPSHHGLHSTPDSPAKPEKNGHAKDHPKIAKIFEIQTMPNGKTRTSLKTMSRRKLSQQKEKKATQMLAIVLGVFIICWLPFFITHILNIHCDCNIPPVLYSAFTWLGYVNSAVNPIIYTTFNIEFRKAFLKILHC
How it was run: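 cAMP accumulation in DRD2-HEK293 cells measured by HTRF after 1 h detection; compounds added 10 min before NKH477 (200nM […]) forskolin-analogue stimulation, 30 min at room temperature, with Ro20-1724 present at 0.1 mM final.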

[16] = target: Beta-2 adrenergic receptor (Homo sapiens) (UniProt P07550); assay: Adrenergic beta2 receptor (ADRB2) small molecule agonists, cell-based qHTS assay (AID 1963593);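 note: CHO cells stably overexpressing human ADRB2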
How it was run: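 CHO cells stably over-expressing ADRB2 were plated overnight at 37C, then dosed with compounds plus a stimulation mix containing 100uM IBMX and 25uM Ro-20-1724 for 0.5hr at room temperature. cAMP was measured by HTRF competition, 1hr.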

[17] = cAMP Responsive Elements (CRE) small molecule agonists, cell-based qHTS assay (AID 1963590)
How it was run: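 FRET-based beta-lactamase readout (LiveBLAzer B/G, 2 h RT) quantified CRE activation in HEK 293T CRE-bla cells after 3 h treatment with DMSO-dissolved compounds.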

[18] = target: D(2) dopamine receptor (Homo sapiens) (UniProt P14416); assay: Dopamine D2 receptor (DRD2) small molecule antagonists, cell-based qHTS assay (AID 1963595; active = well fitted inhibition curve with a large enough effect in the signal ratio in the repeat runs, with a control signal flat; the % refers to the signal ratio; note: potency is the fitted concentration of half-maximal effect)
How it was run: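 HEK293 cells stably expressing DRD2 were preincubated with 0.1 mM Ro20-1724, then with compound for 10 min at room temperature. Cells were stimulated with 200 nM NKH477 plus 12 nM quinpirole for 30 min, and cAMP was read by HTRF.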

[19] = cAMP Responsive Elements (CRE) small molecule antagonists, cell-based qHTS assay (AID 1963591; active = well fitted inhibition curve with a large enough effect in the signal ratio in the repeat runs, not every such curve was filed as active; the % refers to the signal ratio)
How it was run: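 qHTS in CRE-bla HEK 293T cells: compound in DMSO, then 0.25 uM NKH477 (final), 3 h at 37 °C/5% CO2; beta-lactamase FRET read-out after 2 h substrate incubation.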

O=C(/C=C/c1ccc([N+](=O)[O-])cc1)c1ccccc1
Potency [1]: inactive
Potency [2]: inactive
Potency [3]: inactive
Potency [4]: inactive
Potency [5]: inactive
Potency [6]: inactive
Potency [7]: 20.5 µM (active)
Potency [8]: inactive
Potency [9]: inactive
Potency [10]: inactive
Potency [11]: inactive
Potency [12]: inactive
Potency [13]: inactive
Potency [14]: inactive
Potency [15]: inactive

N/C(=N\N=C\c1ccc(Cl)cc1)N/N=C/c1ccc(Cl)cc1
Potency [1]: inactive
Potency [2]: inactive
Potency [3]: inactive
Potency [4]: inactive
Potency [5]: inactive
Potency [6]: inactive
Potency [7]: inactive
Potency [8]: inactive
Potency [9]: inactive
Potency [10]: inactive
Potency [11]: inactive
Potency [12]: inactive
Potency [13]: inactive
Potency [14]: inactive
Potency [16]: inactive
Potency [15]: inactive

CC[C@H]1OC(=O)[C@H](C)[C@@H](O[C@H]2C[C@@](C)(OC)[C@@H](O)[C@H](C)O2)[C@H](C)[C@@H](O[C@@H]2O[C@H](C)C[C@H](N(C)C)[C@H]2O)[C@](C)(O)C[C@@H](C)CN(C)[C@H](C)[C@@H](O)[C@]1(C)O
Potency [1]: inactive
Potency [2]: inactive
Potency [3]: inactive
Potency [4]: inactive
Potency [5]: inactive
Potency [6]: inactive
Potency [7]: inactive
Potency [8]: inactive
Potency [9]: inactive
Potency [17]: inactive
Potency [16]: inactive
Potency [15]: inactive
Potency [18]: inactive

Cc1ccc(Cl)c(N)c1Cl
Potency [1]: inactive
Potency [2]: inactive
Potency [3]: inactive
Potency [4]: inactive
Potency [5]: inactive
Potency [6]: 18.2 µM (active)
Potency [7]: inactive
Potency [8]: inactive
Potency [9]: inactive
Potency [10]: inactive
Potency [11]: inactive
Potency [12]: inactive
Potency [13]: inactive
Potency [17]: inactive
Potency [14]: inactive
Potency [16]: inactive
Potency [15]: inactive
Potency [18]: inactive

CCCCN(CCCC)CC(O)c1cc(Cl)cc2c1-c1ccc(Cl)cc1/C2=C/c1ccc(Cl)cc1 (stereo unspecified)
Potency [1]: inactive
Potency [2]: inactive
Potency [3]: inactive
Potency [4]: inactive
Potency [5]: inactive
Potency [6]: inactive
Potency [7]: inactive
Potency [8]: inactive
Potency [9]: inactive
Potency [10]: inactive
Potency [12]: inactive
Potency [13]: inactive
Potency [15]: inactive
Potency [18]: inactive

Nc1ccn([C@H]2CS[C@@H](CO)O2)c(=O)n1
Potency [1]: inactive
Potency [2]: inactive
Potency [3]: inactive
Potency [4]: inactive
Potency [5]: inactive
Potency [6]: inactive
Potency [7]: inactive
Potency [8]: inactive
Potency [9]: inactive
Potency [17]: inactive
Potency [19]: inactive
Potency [14]: inactive
Potency [15]: inactive
Potency [18]: inactive

O=Cc1ccc(Cl)c([N+](=O)[O-])c1
Potency [1]: inactive
Potency [2]: inactive
Potency [3]: inactive
Potency [4]: inactive
Potency [5]: inactive
Potency [6]: inactive
Potency [8]: inactive
Potency [10]: inactive
Potency [11]: inactive
Potency [12]: inactive
Potency [13]: inactive
Potency [15]: inactive

CCCN(C1CCN(C(=O)C2CCNCC2)CC1)[C@@H]1CCc2ccc(OC)cc2C1
Potency [1]: inactive
Potency [2]: inactive
Potency [3]: inactive
Potency [4]: inactive
Potency [5]: inactive
Potency [6]: inactive
Potency [7]: inactive
Potency [8]: inactive
Potency [10]: 37.5 µM (active)
Potency [11]: 17.4 µM (active)
Potency [12]: inactive
Potency [13]: inactive
Potency [14]: inactive
Potency [15]: inactive
Potency [18]: inactive

NC1(c2ccc(-c3nc4ccn5c(=O)[nH]nc5c4cc3-c3ccccc3)cc2)CCC1
Potency [1]: inactive
Potency [2]: inactive
Potency [3]: inactive
Potency [4]: inactive
Potency [5]: inactive
Potency [6]: inactive
Potency [7]: inactive
Potency [8]: inactive
Potency [9]: inactive
Potency [10]: inactive
Potency [11]: 26.8 µM (active)
Potency [12]: 2.9 µM (active)
Potency [13]: inactive
Potency [14]: inactive
Potency [15]: inactive
Potency [18]: inactive

CCCCCCCCCc1ccc(OCCOCCO)cc1
Potency [1]: 13 µM (active)
Potency [2]: inactive
Potency [3]: inactive
Potency [4]: inactive
Potency [5]: inactive
Potency [6]: inactive
Potency [7]: inactive
Potency [8]: inactive
Potency [10]: 5.58 µM (active)
Potency [11]: 20.5 µM (active)
Potency [13]: inactive
Potency [14]: inactive
Potency [16]: inactive
Potency [15]: inactive
Potency [18]: 25.6 µM (active)

O=C1CCCC(=O)O1
Potency [1]: inactive
Potency [2]: inactive
Potency [3]: inactive
Potency [4]: inactive
Potency [5]: inactive
Potency [6]: inactive
Potency [7]: inactive
Potency [8]: inactive
Potency [9]: inactive
Potency [10]: inactive
Potency [11]: inactive
Potency [12]: inactive
Potency [17]: inactive
Potency [14]: inactive
Potency [15]: inactive
Potency [18]: inactive

CC(=O)Nc1ccc(S(=O)(=O)Nc2ccc([N+](=O)[O-])cc2)cc1
Potency [1]: inactive
Potency [2]: inactive
Potency [3]: inactive
Potency [4]: inactive
Potency [5]: inactive
Potency [6]: inactive
Potency [7]: inactive
Potency [8]: inactive
Potency [10]: inactive
Potency [11]: inactive
Potency [12]: inactive
Potency [13]: inactive
Potency [17]: inactive
Potency [19]: inactive
Potency [14]: inactive
Potency [16]: inactive
Potency [15]: inactive
Potency [18]: inactive

C[C@@H](O[C@H]1OCCN(Cc2n[nH]c(=O)[nH]2)[C@H]1c1ccc(F)cc1)c1cc(C(F)(F)F)cc(C(F)(F)F)c1
Potency [1]: inactive
Potency [2]: inactive
Potency [3]: inactive
Potency [4]: inactive
Potency [5]: inactive
Potency [6]: inactive
Potency [7]: inactive
Potency [9]: inactive
Potency [12]: inactive
Potency [13]: inactive
Potency [14]: inactive
Potency [15]: inactive
Potency [18]: inactive

CC(C)(C)c1ccc(OC(=O)c2ccccc2O)cc1
Potency [1]: inactive
Potency [2]: inactive
Potency [3]: inactive
Potency [4]: inactive
Potency [5]: inactive
Potency [6]: inactive
Potency [7]: inactive
Potency [8]: inactive
Potency [9]: inactive
Potency [10]: inactive
Potency [11]: inactive
Potency [12]: inactive
Potency [19]: inactive
Potency [14]: inactive
Potency [15]: inactive
Potency [18]: inactive
